PNC assembly inh = blocks assembly of the perinucleolar compartment. PC3M PTB-GFP, PNC prevalence imaging, 16 h; stronger effect = lower value. activity change (PNC), negative = inhibition, % at 10 µM. actives 3.1% (n = 140,000);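 active means readout at or below -70, meaning at least 70% loss of cells showing the perinucleolar compartment, a nuclear body marking cancer cells; inconclusive means readout between -30 and a set limit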;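 further: plate controls were DMSO wells for no effect and camptothecin positive control wells for full effect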
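PC3M cells stably expressing PTB-GFP, 750–1000 cells/well, treated 16 h at 37 °C with compound (23 nl of library stock), in duplicate. After paraformaldehyde fixation and Hoechst stain, imaged at 20x; PNC prevalence scored by image analysis.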
Lamin A splicing = changes lamin A minigene splicing in HeLa cells; HeLa LMNA splicing GFP/RFP minigene ratio, 48 h; actives 0.01% (n = 200,000); Potency, µM (top dose mostly 46.1 µM), inactives show top-dose ratio change, negative = inhibition, most hits filed as inhibitors; active means well fitted inhibition curve with a large enough effect in the signal ratio, with a control signal flat, not every such curve was filed as active; inconclusive means small, poorly fitted or top-dose-only effect, or effect the other way, or a change in a side signal; the % refers to the signal ratio; further: potency means the concentration at half of the fitted maximal effect
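Read-out is the ratio of GFP to DsRed2 object intensity, acquired by 488 nm laser-scanning cytometry on HeLa lamin A-EGFP minigene reporter cells. Compound incubation 48 hrs at 37 °C in Opti-MEM with 2% FBS; DMSO 0.5% final.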
IMPase inh = IMPase inhibition in cells; P97697; CHO-M1 cells, IP1 accumulation, HTRF TR-FRET ratio; inhibition (IP1 accumulation), % at 46.1 µM; 120,000 tested, under 10 active; active means well fitted curve in the direction sought with a large enough effect in the signal ratio, not every such curve was filed as active; inconclusive means small, poorly fitted or top-dose-only effect, or a change in a side signal; inactive means no such curve, though single readings can be large or run the other way; the % refers to the signal ratio;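 further: cells stimulated with carbachol in lithium chloride buffer; plate controls were DMSO basal wells for no effect and reference inhibitor wells for full effect; higher means more IMPase inhibition seen as more IP1 and lower FRET ratio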
Target sequence (P97697 whole entry, looked up): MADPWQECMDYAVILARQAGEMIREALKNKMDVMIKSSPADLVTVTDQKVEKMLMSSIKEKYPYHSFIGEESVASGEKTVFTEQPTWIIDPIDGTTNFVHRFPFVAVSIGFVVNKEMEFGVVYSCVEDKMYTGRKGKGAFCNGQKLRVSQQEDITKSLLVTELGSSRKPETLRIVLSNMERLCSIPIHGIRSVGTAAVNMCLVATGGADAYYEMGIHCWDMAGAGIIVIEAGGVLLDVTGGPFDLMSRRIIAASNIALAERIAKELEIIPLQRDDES
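Carbachol-driven Gq signalling in CHO-M1 cells (2000/well) generates IP1. Compounds that block IMPase raise IP1 and so reduce the FRET signal from Eu-anti-IP1 and d2-IP1 after a 10 min room-temperature lysis.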
The depositor's hits bear a star; ? = inconclusive; / = no result given; ! = repeats disagree; [ ] = another dose, or the depositor's remark. Many of the other results were omitted from the sample, so hits are more common in it than they were. Unless noted, on the % scale 0 is the no-effect control and ±100 the full control effect.

SMILES	PNC assembly inh	Lamin A splicing	IMPase inh
Cn1cnc(S(=O)(=O)N2CCC(C(=O)NCc3ccc(Cl)cc3)CC2)c1	/	11.2%[46 µM]	/
C[C@H]1C[C@@H]2[C@@H]([C@@H](O)C[C@@]3(C)[C@H]2CC[C@]3(O)C(=O)CO)[C@@]2(C)C=CC(=O)C=C12	/	?	-2.1[20.6 µM]
CC(=O)Nc1cccc(Oc2cc(C#N)c(C#N)cc2N2CCCCCC2)c1	20.1	13.3%	0.6
CCN(CC)S(=O)(=O)c1cccc(C(=O)N2CC(O)CC2C(=O)O)c1 (stereo not given)	-106.5*	0.8%	10.0
COc1cc(C(=O)OCc2cc3ccccc3[nH]c2=O)cc(OC)c1OC	-100.0*	-13.7%	-4.7
O=C(NCc1cccc(Cl)c1)c1cnc(N2CCCCC2)c2ccccc12	/	2.0%[46 µM]	/
CCOc1ccc(NC(=S)N2CCC(c3nc4ccccc4[nH]3)CC2)cc1	/	7.6%[46 µM]	/
Cc1nn(CCO)c2nc(-c3cccs3)cc(C(F)(F)F)c12	-11.2	?	/
CCOC(=O)C1CCCN(C(=O)CC(c2ccccc2)c2ccccc2)C1 (stereo not given)	-100.0*	-12.9%	7.9
CC(C)N(CCCNC(=O)Cn1ncc2c([nH]c3ccccc32)c1=O)Cc1ccccc1	/	-6.2%[46 µM]	/
CCC(=O)N1CCN(c2nc3c(C)cccc3s2)CC1	/	30.4%[46 µM]	/
Cc1cccc(OCC(=O)Nc2ccc(C(=O)OCc3cc(=O)n4nc(C5CC5)sc4n3)cc2)c1	/	9.3%[46 µM]	/
Cn1c(SCC(=O)N2c3ccccc3Sc3ccc(Cl)cc32)nnc1-c1ccco1	-0.4	-16.4%	4.9
O=C(O)c1nnn(-c2cc(C(F)(F)F)cc(C(F)(F)F)c2)c1-c1ccccc1	/	5.0%[46 µM]	/
CC(=O)Nc1ccc2c(c1)N(C(=O)CN(C)C)c1ccccc1CC2	19.3	-5.2%	1.9
Cc1[nH]c(=O)[nH]c(=O)c1/C=N/NC(=O)[C@H](CC(C)C)NC(=O)OC(C)(C)C	24.2	-7.5%	3.7
COc1ccc(-c2cc(C(=O)NCCCn3ccnc3)no2)cc1OC	-1.8	-24.2%	-3.0
Cc1ccc(NC(=O)CSc2nnc(C)s2)c(C)c1	/	/	-5.3
O=C(Nc1cccc(F)c1)c1ccc(-c2ccccc2C(F)(F)F)o1	-9.9	?	/
O=C1NCCCC1C(=O)Nc1ccccn1 (stereo not given)	12.2	12.3%	14.3
CC(C)NC(=O)NC(=O)COC(=O)c1ccc(S(=O)(=O)Nc2ccccc2)cc1	/	-14.8%[46 µM]	/
c1ccc(Cn2ncc3c(NCc4ccco4)ncnc32)cc1	-105.1*	0.8%	3.3
COc1ccc(Cl)cc1NC(=O)CSc1nc(-c2ccco2)cc(C(F)(F)F)n1	/	/	2.7
CC(C)NS(=O)(=O)c1ccc(CCC(=O)N2CCCCC2)cc1	/	-9.7%[46 µM]	/
Clc1cccc(NCc2nnc(SCc3ccc(Cl)cc3Cl)o2)c1	-118.8*	?	1.5
SMILES	PNC assembly inh	Lamin A splicing	IMPase inh
CC1CCN(S(=O)(=O)c2ccc3c(ccc(=O)n3CC(=O)Nc3cccc(F)c3)c2)CC1	/	13.6%[46 µM]	/
Cc1ccc(N2CCN(C(=O)Cn3ncc4c([nH]c5ccc(C)cc54)c3=O)CC2)c(C)c1	/	-1.2%[46 µM]	/
CN1CCN(Cc2ccc(OCc3ccccc3)cc2)CC1	-86.2*	21.5%	-0.2
CCc1nn2c(=O)cc(COC(=O)CNC(=O)c3ccccc3)nc2s1	/	8.4%[46 µM]	/
Cn1c(SCC(=O)Nc2sc3c(c2C#N)CCC3)nnc1C1COc2ccccc2O1 (stereo not given)	-81.4*	?	4.4
Cc1ccc(OC(=O)Nc2ccccc2)cc1	/	7.1%[46 µM]	/
CCOc1ccccc1CNC(=O)C1CCN(S(=O)(=O)c2ccc3[nH]c(=O)ccc3c2)CC1	/	-9.0%[46 µM]	/
Cc1ccc2oc(C(=O)NCC(c3ccc(Cl)cc3)N3CCOCC3)c(C)c2c1 (stereo not given)	/	-9.8%[46 µM]	/
O=C(O)Cc1nn(Cc2ccc(Br)cc2F)c(=O)c2ccccc12	/	/	-0.7
COc1ccc(CC(=O)c2ccc(OC)c(OC)c2)cc1	-12.7	?	/
Cn1c(=O)[nH]c(Nc2ccc(F)cc2)c([N+](=O)[O-])c1=O	-109.0*	4.9%	/
O=C(CSc1nnc(CCCOc2ccc(Cl)cc2Cl)o1)Nc1ccc(C(=O)O)cc1	-85.5*	10.1%	/
Cc1nc(-c2ccc(NS(C)(=O)=O)cc2)cs1	-80.5*	8.3%	-4.5
CCn1cc(S(=O)(=O)c2cccc(Cl)c2)c(=O)c2cc(F)c(N3CCN(C)CC3)cc21	/	-27.0%[46 µM]	/
Cc1cc(C)cc(NC(=O)c2cc(S(=O)(=O)N3CCOCC3)cn2C)c1	/	9.6%[46 µM]	/
Cc1ccc(C)c(CSc2nnc3[nH]c(=O)cc(C)n23)c1	/	-13.8%[46 µM]	/
CC(NCCc1ccc(O)cc1)C(O)c1ccc(O)cc1 (stereo not given)	-4.4	-1.8%	/
COc1ccccc1CNc1nccn(-c2ccccc2)c1=O	/	6.2%[46 µM]	/
COC(=O)C1CCN(c2nc3ccccc3nc2C(C#N)C(=O)OCC(C)C)CC1 (stereo not given)	-83.3*	-5.3%	3.0
COc1cccc(OC)c1OCC(O)CN1CCN(c2ccccc2)CC1 (stereo not given)	-29.1	3.5%	12.2
CCCn1c(=O)c2c(c3ccccc31)OC(C)C(=O)N2 (stereo not given)	-88.3*	10.4%	-5.9
Cc1cn(C2OC(COC(=O)c3ccccc3)C(O)C2O)c(=O)[nH]c1=O (stereo not given)	-88.6*	-6.5%	4.0
O=C(CSCc1cnn(-c2ccccc2)c1-n1cccc1)NCc1ccc2c(c1)OCO2	-100.0*	?	-10.4
COc1ccc(S(=O)(=O)NC(CC(=O)N2CCc3ccccc32)c2ccco2)cc1 (stereo not given)	-82.0*	-2.3%	-1.6
O=C(Cn1c(-c2cccs2)cc2ccccc21)N1CCN(c2ccccc2F)CC1	/	3.6%[46 µM]	/
SMILES	PNC assembly inh	Lamin A splicing	IMPase inh
O=C(Cn1[nH]c(=O)c2ccccc2c1=O)NC1CCCCCC1	-85.7*	11.0%	7.9
O=C(Nc1cc2c(oc1=O)CCCC2=O)c1cccc(Cl)c1	-106.0*	5.4%	1.8
Cn1c(=O)[nH]c(=O)c2c1nc(CN1CCN(c3ccc(F)cc3)CC1)n2CCCc1ccccc1	130.6	11.6%	-5.0
CC1(CCc2ccccc2)NC(=O)N(Cc2nnc(-c3ccccc3Br)o2)C1=O (stereo not given)	-21.7	?	3.3
Cn1c(N=NC(=O)c2ccccc2)c(O)c2ccccc21	-86.1*	?	/
COc1ccc(OC)c(NC(=O)c2cc3n(n2)C(C(F)(F)F)CC(c2ccc4c(c2)OCO4)N3)c1 (stereo not given)	-23.8	?	-1.7
CCCNC(=O)CSc1nc(-c2cccs2)cc(C(F)(F)F)n1	-26.2	9.3%	2.3
COc1ccc(NC(=O)CCCn2c(=O)c3sccc3n(Cc3ccc(C)cc3C)c2=O)cc1	7.9	?	1.5
Cc1cc(C(F)(F)F)n2nc(C(=O)O)c(Cl)c2n1	-89.8*	4.1%	-6.2
COCCn1c(SC(C)C(=O)Nc2ncc(Cl)cc2Cl)nc2ccccc21 (stereo not given)	-103.2*	?	3.1
O=C(Cn1[nH]c(=O)c2ccccc2c1=O)NC1CCN(Cc2ccccc2)CC1	-10.9	3.5%	2.8
COc1ccc(-c2nnn(CC(=O)NCc3cccs3)n2)cc1OC	-0.2	-25.2%	-10.5
Fc1ccc(-c2cc(C(F)(F)F)nc(NCc3cccs3)n2)cc1	-113.4*	?	/
Cc1nn(C)c2c1c(C(F)(F)F)cc(=O)n2C(C)C(=O)Nc1ccccc1F (stereo not given)	/	11.0%[46 µM]	/
Cc1nc(NC(=O)c2ccccc2)sc1-c1csc(Nc2ccc(F)cc2)n1	-100.0*	21.5%	5.4
CCC(C)n1c(SCC(=O)Nc2ccccc2C(=O)OC)nc2ccsc2c1=O (stereo not given)	/	-6.3%[46 µM]	/

High-throughput results: PubChem, National Center for Advancing Translational Sciences (NCATS)
